This note sets out measurements from PubChem BioAssay AID2550 (Johns Hopkins Ion Channel Center, 2010).

Molecules are shown by their SMILES. The whole screen tested about 310,000 compounds, of which about 380 (0.12%) were called active.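 Rule for the calls: active = B-score of the integrated fluorescence ratio above library mean plus 3 SD, and starting fluorescence ratio within library mean plus 5 SD; inactive = the rest.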 The list comes from a sample in which actives are over-represented; it also holds similar structures and randomly drawn compounds.

This assay deals with Short transient receptor potential channel 6 (Mus musculus) (UniProt Q61143). Briefly: mouse TRPC6 channel activators, primary screen, cell-based, HEK293, membrane potential dye (AID 2550).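 Note: higher score means more depolarization so channel activation.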 The note with it: HEK293-TRPC6 membrane potential dye fluorescence, at 10 µM; active compounds read high.
Short transient receptor potential channel 6 (Mus musculus), sequence (Q61143 whole entry, looked up): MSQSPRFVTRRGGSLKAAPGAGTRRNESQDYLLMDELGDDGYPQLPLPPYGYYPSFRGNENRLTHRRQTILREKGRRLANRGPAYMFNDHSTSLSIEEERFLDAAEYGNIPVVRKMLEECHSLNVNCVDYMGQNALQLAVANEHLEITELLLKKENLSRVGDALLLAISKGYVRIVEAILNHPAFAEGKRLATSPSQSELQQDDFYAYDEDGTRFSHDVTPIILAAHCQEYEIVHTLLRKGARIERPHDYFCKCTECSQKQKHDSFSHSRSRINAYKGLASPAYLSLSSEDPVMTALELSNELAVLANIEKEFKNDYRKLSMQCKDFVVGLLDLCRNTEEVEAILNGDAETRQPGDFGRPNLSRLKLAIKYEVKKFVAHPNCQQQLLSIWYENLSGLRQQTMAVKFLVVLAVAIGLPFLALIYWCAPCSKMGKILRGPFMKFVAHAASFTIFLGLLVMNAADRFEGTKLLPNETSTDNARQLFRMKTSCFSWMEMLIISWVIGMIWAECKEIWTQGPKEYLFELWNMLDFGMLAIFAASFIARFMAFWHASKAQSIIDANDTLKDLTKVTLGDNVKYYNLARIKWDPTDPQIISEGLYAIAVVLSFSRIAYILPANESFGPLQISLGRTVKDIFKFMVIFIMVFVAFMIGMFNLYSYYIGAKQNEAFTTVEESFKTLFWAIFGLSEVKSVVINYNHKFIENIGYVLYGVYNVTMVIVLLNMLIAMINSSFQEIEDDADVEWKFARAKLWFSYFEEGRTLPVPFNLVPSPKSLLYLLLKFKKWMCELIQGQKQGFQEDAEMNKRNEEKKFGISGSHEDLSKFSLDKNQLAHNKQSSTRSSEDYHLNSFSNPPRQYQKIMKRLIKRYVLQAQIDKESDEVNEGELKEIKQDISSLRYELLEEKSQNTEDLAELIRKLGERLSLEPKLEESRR
As for `CCOC1CCCCC1NS(=O)(=O)c1ccc(Cl)cc1` (stereo not given), the B-score result was “inactive”.

Take `CC(NC(=O)CNC(=O)Cc1cccc2ccccc12)c1ccc(S(N)(=O)=O)cc1` (stereo not given): the B-score result was “inactive”.

`CCOC(=O)Cn1c(=O)oc2cc(S(=O)(=O)N(C)Cc3ccco3)ccc21`: the B-score result is “inactive”.

With `Cc1ccccc1-n1nnnc1SCCCC(=O)c1ccc(F)cc1`, the B-score entry is “inactive”.

`CCN1C(=NCCc2cccnc2)N[C@@H](c2ccccc2)[C@H](C(=O)OC)[C@H]1C`: the B-score result is “inactive”.

For `CN1CCN(CCCCOc2ccccc2-c2ccccc2)CC1`, the B-score result was “inactive”.

As to `CC(=O)Nc1ccc(NC(=O)COc2ccc(S(=O)(=O)NC(C)c3ccccc3)cc2)cc1` (stereo not given), the B-score entry was “inactive”.

For the compound `CNc1nc(Nc2ccc(C)c(Cl)c2)nc(N)c1[N+](=O)[O-]`, the B-score result was “inactive”.

Take `CCOCCCNCc1ccc(OCc2ccc(F)cc2)c(OC)c1`: the B-score entry is “inactive”.

As for `CC(=O)c1ccc(N2CCN(S(=O)(=O)c3c(C)[nH]c(=O)[nH]c3=O)CC2)cc1`, the B-score result is “inactive”.

With `CCn1cc(/C=C2/SC(=S)NC2=O)c(C)n1`, the B-score entry was “inactive”.

As to `CC(=O)N1N=C(c2ccncc2)OC1(Cc1ccccc1)Cc1ccccc1`, the B-score entry is “inactive”.

In the case of `N#C/C(=C/c1ccc(N2CCCCC2)o1)C(=O)NCCc1c[nH]c2ccccc12`, the B-score was 33.2 (active).

With `Cc1ccc(NC(=O)C2CCN(S(=O)(=O)c3ccc4c(c3)NC(=O)CO4)CC2)cc1C`, the B-score entry was “inactive”.

With `CCOCCCN1C(=O)C2C(C(=O)Nc3ccc(OCC)cc3)C3C=CC2(O3)C1C(=O)NC1CCCCC1` (stereo not given), the B-score entry was “inactive”.

With `CN1CCN(c2cc3c(cc2F)c(=O)c(C(=O)O)cn3CCF)CC1`, the B-score result is “inactive”.

Turning to `CN(C(=O)CC(NC(=O)c1ccccc1)(c1ccccc1)c1ccccc1)c1ccccc1`, the B-score entry was “inactive”.

As to `COc1ccc(S(=O)(=O)NCC(=O)NC2CC2)cc1OC`, the B-score result was “inactive”.

For `CC(=O)c1c(N2CCN(c3ccc(F)cc3)CC2)nc(=S)n(-c2ccccc2)c1C`, the B-score entry is “inactive”.

Take `Nc1c(C(=O)c2cccs2)sc2nsc(SCCN3CCCCC3)c12`: the B-score was 19.2 (active).

Regarding `CCN(CC)CCNCc1ccc(OCc2ccc(Cl)nc2)c(OC)c1`, the B-score entry was “inactive”.

As to `CC(=O)c1ccc(NC(=O)C(C)NCc2ccc(Cl)cc2)cc1` (stereo not given), the B-score entry is “inactive”.

Turning to `Cc1cccc(N2CCN(C(c3ccc(N(C)C)cc3)c3nnnn3C(C)(C)C)CC2)c1C` (stereo not given), the B-score entry was “inactive”.

For `COc1ccc(CC(NC(C)=O)C(=O)NC2CCN(C(=O)C3CC3)CC2)cc1OC` (stereo not given), the B-score entry was “inactive”.

On to `O=C(CC1C(=O)NCCN1C(=O)c1ccc([N+](=O)[O-])cc1)Nc1cccc(Cl)c1` (stereo not given), for which the B-score entry was “inactive”.

Regarding `COc1c(O)ccc2c1CN1CCc3cc4c(cc3C1C2)OCO4` (stereo not given), the B-score entry was “inactive”.

On to `O=C(NCc1ccccc1)C(c1ccco1)N(C(=O)c1csnn1)c1ccccc1F` (stereo not given), for which the B-score entry was “inactive”.

On to `COc1ccc(-n2ncc3c2CC(C)(C)CC3NC(=O)CCc2c(C)noc2C)cc1` (stereo not given), for which the B-score entry is “inactive”.

For the compound `Nc1ccc(Cl)c(S(=O)(=O)Nc2ccccc2Cl)c1`, the B-score entry is “inactive”.

In the case of `COc1nc(N(C)C)nc(N2CC(=O)N(CCNS(=O)(=O)c3ccc(C)cc3)C2=N)n1`, the B-score result was “inactive”.

For `Cc1sc(NC(=O)C2C3CCC(O3)C2C(=O)O)c(C(=O)OC(C)C)c1-c1ccc(Cl)cc1` (stereo not given), the B-score entry was “inactive”.

`Cn1c(-c2ccc(C(=O)c3ccccc3)s2)nc2ccccc21`: the B-score entry is “inactive”.

Turning to `Cc1cc(Cl)ccc1C(=O)C1CCCN(C(=O)CCN2CCCO2)C1` (stereo not given), the B-score result is “inactive”.

Regarding `O=C(NC1CCCCC1)C1CC(=O)N(CCc2ccccc2)C1` (stereo not given), the B-score entry is “inactive”.

For `CC(=O)Nc1ccc(CN2CCC(Oc3ccc(C(=O)N4CCCC4)cc3)CC2)cc1`, the B-score result was “inactive”.

As to `COc1cccc(CNC(=O)C2CC(=O)N(C3CCCCCCC3)C2)c1` (stereo not given), the B-score entry was “inactive”.

For the compound `CN(C)c1ccnc2sc(C(=O)c3ccccc3)c(N)c12`, the B-score entry is “inactive”.

In the case of `CCOc1ccc(S(=O)(=O)N2CCC(C(=O)NCc3ccccn3)CC2)cc1Cl`, the B-score entry is “inactive”.

`O=S(=O)(c1cccc(Cn2nnc(-c3ccc(F)cc3)n2)c1)N1CCOCC1`: the B-score result was “inactive”.

Take `Cn1c(SCC(=O)Nc2ccc(Cl)cc2)nc(O)cc1=O`: the B-score result was “inactive”.

As for `CCOc1ccc(NC(=O)CN(C)CC(=O)Nc2cccc(Cl)c2C)cc1OCC`, the B-score result is “inactive”.

Turning to `CN(c1ccccc1)c1ccc(/C=c2\s/c(=C(/C#N)C(=O)C(C)(C)C)n(Cc3ccco3)c2=O)cc1`, the B-score was 33.3 (active).

For the compound `COc1ccc(S(=O)(=O)n2nc(C)c(S(=O)(=O)N3CCOCC3)c2C)cc1`, the B-score result was “inactive”.

For the compound `CCC(=O)c1ccc(OCC(=O)OCC(=O)NC2CCCCCC2)cc1`, the B-score entry is “inactive”.

On to `CCOC(=O)C1=C(O)/C(=C/c2cc(C)n(-c3ccccc3)c2C)N=C1C`, for which the B-score entry is “inactive”.

For `C=CCN1C(=NC(=O)COc2ccccc2)SC2CS(=O)(=O)CC21` (stereo not given), the B-score entry was “inactive”.

With `CC1=C(N2CCN(c3ncccn3)CC2)CCC1=O`, the B-score result was “inactive”.

On to `COc1cc2c(cc1OC)C(C(=O)NCc1ccco1)C1c3ccccc3CCN1C2=O` (stereo not given), for which the B-score entry was “inactive”.

Regarding `O=[N+]([O-])c1ccccc1N/N=C1\CCc2ccccc21`, the B-score entry was “inactive”.

For the compound `Cc1ccc(C)c(-c2nnc(NC(=O)CS(=O)(=O)c3ccccc3)o2)c1`, the B-score entry is “inactive”.

With `FC(F)(F)c1cccc(-c2cc3ccccc3nc2N2CCCC2)c1`, the B-score result was “inactive”.

As for `O=S(=O)(c1cccc2nonc12)N1CCN(c2cccc(Cl)c2)CC1`, the B-score result is “inactive”.

Regarding `Cc1cc(N2CCN(c3ccc(F)cc3)CC2)n2ncnc2n1`, the B-score entry is “inactive”.

On to `Cc1cc(C)cc(C(=O)N(CCc2ccccc2)C2=CC3CCC(C2)N3C)c1` (stereo not given), for which the B-score entry is “inactive”.

Regarding `CN1CCN(/N=C/c2ccc(C#N)cc2)CC1`, the B-score entry is “inactive”.

With `COc1ccc(NC(=O)c2oc3ccc(S(=O)(=O)N4CCOCC4)cc3c2C)cc1`, the B-score result is “inactive”.

Consider `CCC(c1nnc(SCC(=O)NNC(=O)c2ccccc2)n1Cc1ccccc1)N(C)C` (stereo not given), for which the B-score result was “inactive”.

Turning to `COC(=O)[C@@H]1CC(O)CN1C(=O)C12CC3CC(CC(C3)C1)C2` (stereo not given in full), the B-score entry was “inactive”.

For the compound `O=C1NC(=O)C(c2ccc(Cl)cc2)N1` (stereo not given), the B-score result is “inactive”.

Turning to `O=[N+]([O-])c1cccc(/C=N/Nc2ncc(Br)cn2)c1`, the B-score entry was “inactive”.

Regarding `CCN(CC)C(=O)N1CCN(C(=O)c2ccc(C)cn2)CC1`, the B-score entry was “inactive”.

`O=C(Nc1ccccc1Cl)c1ccccc1S(=O)(=O)c1ccccc1[N+](=O)[O-]`: the B-score result is “inactive”.

On to `CN1C(C(=O)NCC2CC2)CC2Cn3c(nc4ccccc43)C21` (stereo not given), for which the B-score entry was “inactive”.

Consider `CC(C)NC(=O)c1ccc(Sc2ccccc2)c([N+](=O)[O-])c1`, for which the B-score result is “inactive”.

Consider `CCc1ccc(/C=N/NC(=O)c2nnn(-c3nonc3N)c2CN2CCc3ccccc32)cc1`, for which the B-score entry is “inactive”.

Regarding `O=C(O)CCn1c(SCc2cc(=O)n3ccccc3n2)nc2ccsc2c1=O`, the B-score result was “inactive”.

With `O=C(NCCS(=O)(=O)NCc1ccc(Cl)cc1)c1ccccc1`, the B-score result is “inactive”.

Consider `O=C(CN1C2=NCCN2c2ccccc21)c1cccs1`, for which the B-score result is “inactive”.

In the case of `O=S(=O)(NC(=S)Nc1ccccc1)c1ccc(F)cc1`, the B-score result was “inactive”.

For `O=C(N/N=C/c1ccc(Cl)c(Cl)c1)c1ccc2nc[nH]c2c1`, the B-score result was “inactive”.
